According to the supplement of paper PMC11732987, “Enantioselective OTUD7B fragment discovery through chemoproteomics screening and high-throughput optimisation” (Communications Chemistry, 2025):

Experiments:
Experiment in all cases: log2 ratio of Biotin-Ahx-Ub-VS probe labelling (fragment/DMSO); higher = less target engagement (more negative = stronger competition), active = hit call of the paper (q ≤ 0.05, log2 ratio ≤ -1)
Conditions in all cases: compound concentration: 200 uM; treatment time: 3 h
ALG13 = biological target: T1, ALG13 (UniProt Q9NP73)
T1 sequence (whole entry): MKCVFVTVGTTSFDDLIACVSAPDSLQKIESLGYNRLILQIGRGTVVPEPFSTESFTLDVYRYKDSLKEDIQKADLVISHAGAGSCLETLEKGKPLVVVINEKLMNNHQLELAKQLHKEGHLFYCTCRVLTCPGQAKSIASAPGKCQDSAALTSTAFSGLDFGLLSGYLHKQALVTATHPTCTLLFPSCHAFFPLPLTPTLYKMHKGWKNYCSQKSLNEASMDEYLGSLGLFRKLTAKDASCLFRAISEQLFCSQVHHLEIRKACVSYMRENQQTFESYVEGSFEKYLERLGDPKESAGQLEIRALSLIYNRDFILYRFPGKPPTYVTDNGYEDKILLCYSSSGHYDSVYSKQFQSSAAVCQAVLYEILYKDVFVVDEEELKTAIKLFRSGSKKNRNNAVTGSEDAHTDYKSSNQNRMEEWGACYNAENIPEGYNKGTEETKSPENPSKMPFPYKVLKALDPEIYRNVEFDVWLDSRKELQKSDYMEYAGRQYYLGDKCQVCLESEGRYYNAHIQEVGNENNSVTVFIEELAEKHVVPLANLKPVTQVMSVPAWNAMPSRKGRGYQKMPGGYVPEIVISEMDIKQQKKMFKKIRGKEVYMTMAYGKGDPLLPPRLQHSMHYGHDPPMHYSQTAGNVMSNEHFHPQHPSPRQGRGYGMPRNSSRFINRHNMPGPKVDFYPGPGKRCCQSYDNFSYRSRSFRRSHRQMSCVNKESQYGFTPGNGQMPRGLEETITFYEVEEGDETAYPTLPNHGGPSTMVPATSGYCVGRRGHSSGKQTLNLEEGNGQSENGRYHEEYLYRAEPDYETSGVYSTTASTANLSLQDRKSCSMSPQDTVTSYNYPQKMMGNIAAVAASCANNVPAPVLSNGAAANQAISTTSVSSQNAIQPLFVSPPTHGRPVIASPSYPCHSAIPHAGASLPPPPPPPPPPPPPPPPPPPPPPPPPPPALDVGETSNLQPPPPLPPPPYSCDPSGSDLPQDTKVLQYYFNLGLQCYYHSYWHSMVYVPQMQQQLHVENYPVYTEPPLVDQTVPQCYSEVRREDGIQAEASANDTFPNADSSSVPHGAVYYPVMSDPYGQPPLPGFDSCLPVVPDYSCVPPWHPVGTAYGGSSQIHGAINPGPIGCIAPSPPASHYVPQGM
Summary of the method: (§1)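 Average log2 ratios of fragment over vehicle were obtained by unpaired t-test from global-median-normalised Spectronaut label-free quantities. Proteins with ≥2 unique peptides were included. HEK293T lysate (495 µg per sample) was treated in triplicate with fragment at 200 µM or vehicle for 3 h, then with Biotin-Ahx-Ub-VS at 0.5 µM final for 1 h, and labelled DUBs were NeutrAvidin-enriched and run by diaPASEF LC-MS/MS.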

ATXN3 = ATXN3 (UniProt P54252)
Summary of the method: as §1

BAP1 = biological target: T2, BAP1 (UniProt Q92560)
T2 sequence (whole entry): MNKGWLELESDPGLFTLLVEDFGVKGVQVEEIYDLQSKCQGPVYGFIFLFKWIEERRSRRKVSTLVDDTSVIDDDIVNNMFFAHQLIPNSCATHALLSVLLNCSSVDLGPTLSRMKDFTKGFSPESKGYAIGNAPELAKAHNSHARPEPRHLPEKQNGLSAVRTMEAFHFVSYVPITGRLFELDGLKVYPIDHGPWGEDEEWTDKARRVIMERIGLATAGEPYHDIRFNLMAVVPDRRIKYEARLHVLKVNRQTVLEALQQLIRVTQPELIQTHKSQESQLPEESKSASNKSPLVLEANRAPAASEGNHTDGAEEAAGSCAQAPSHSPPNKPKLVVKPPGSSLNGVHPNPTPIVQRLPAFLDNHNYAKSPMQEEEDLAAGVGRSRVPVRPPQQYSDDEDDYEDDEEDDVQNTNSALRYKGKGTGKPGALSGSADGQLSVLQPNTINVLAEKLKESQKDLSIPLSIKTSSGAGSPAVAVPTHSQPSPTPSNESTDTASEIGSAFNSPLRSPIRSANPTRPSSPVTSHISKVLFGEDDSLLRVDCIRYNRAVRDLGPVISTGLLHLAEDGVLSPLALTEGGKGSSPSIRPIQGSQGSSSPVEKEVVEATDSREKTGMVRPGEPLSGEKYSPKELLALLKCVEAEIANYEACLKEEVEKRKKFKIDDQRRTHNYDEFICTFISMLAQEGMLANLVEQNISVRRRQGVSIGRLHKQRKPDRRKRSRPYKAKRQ
Summary of the method: as §1

EIF3F = EIF3F (UniProt O00303)
Summary of the method: as §1

EIF3H = EIF3H (UniProt O15372)
Summary of the method: as §1

FAM105A = biological target: T3, FAM105A (UniProt Q9NUU6)
T3 sequence (whole entry): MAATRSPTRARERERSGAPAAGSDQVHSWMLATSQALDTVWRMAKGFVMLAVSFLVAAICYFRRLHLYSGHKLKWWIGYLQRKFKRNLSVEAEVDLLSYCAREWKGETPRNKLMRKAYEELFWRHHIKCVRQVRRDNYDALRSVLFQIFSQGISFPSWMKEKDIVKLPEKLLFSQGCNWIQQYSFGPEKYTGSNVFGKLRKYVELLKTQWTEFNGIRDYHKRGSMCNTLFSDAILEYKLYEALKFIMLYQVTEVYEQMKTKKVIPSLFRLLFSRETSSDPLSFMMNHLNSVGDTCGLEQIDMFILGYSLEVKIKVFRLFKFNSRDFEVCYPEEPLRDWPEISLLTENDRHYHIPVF
Summary of the method: as §1

OTUB1 = OTUB1 (UniProt Q96FW1)
Summary of the method: as §1

OTUD4 = biological target: T4, OTUD4 (UniProt Q01804)
T4 sequence (whole entry): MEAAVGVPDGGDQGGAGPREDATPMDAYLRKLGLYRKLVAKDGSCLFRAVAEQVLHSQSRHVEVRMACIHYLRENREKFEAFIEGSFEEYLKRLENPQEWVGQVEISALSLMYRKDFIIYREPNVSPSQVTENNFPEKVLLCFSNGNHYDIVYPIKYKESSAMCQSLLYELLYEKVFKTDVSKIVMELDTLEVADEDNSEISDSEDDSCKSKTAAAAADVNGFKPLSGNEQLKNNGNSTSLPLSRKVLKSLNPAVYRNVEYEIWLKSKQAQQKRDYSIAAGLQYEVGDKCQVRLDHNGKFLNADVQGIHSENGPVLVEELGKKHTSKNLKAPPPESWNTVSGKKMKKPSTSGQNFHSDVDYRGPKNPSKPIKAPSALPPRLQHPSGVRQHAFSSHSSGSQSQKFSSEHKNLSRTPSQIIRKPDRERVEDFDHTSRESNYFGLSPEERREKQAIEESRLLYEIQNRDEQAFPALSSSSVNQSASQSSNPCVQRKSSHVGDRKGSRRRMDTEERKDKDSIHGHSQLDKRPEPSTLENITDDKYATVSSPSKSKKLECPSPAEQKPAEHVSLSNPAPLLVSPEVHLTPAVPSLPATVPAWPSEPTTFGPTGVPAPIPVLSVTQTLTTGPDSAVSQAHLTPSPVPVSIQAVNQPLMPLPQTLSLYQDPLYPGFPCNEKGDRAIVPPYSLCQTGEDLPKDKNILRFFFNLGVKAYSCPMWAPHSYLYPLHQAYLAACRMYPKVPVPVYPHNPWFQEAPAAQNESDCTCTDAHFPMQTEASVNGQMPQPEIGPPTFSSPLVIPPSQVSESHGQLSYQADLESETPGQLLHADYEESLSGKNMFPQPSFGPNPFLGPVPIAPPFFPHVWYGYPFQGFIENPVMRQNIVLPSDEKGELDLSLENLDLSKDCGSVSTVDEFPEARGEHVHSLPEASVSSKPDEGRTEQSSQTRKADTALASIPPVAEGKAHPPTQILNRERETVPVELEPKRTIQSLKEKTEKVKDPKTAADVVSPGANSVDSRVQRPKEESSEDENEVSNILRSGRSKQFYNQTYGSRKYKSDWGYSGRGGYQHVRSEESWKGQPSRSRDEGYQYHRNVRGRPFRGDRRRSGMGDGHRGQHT
Summary of the method: as §1

OTUD5 = biological target: T5, OTUD5 (UniProt Q96G74)
T5 sequence (whole entry): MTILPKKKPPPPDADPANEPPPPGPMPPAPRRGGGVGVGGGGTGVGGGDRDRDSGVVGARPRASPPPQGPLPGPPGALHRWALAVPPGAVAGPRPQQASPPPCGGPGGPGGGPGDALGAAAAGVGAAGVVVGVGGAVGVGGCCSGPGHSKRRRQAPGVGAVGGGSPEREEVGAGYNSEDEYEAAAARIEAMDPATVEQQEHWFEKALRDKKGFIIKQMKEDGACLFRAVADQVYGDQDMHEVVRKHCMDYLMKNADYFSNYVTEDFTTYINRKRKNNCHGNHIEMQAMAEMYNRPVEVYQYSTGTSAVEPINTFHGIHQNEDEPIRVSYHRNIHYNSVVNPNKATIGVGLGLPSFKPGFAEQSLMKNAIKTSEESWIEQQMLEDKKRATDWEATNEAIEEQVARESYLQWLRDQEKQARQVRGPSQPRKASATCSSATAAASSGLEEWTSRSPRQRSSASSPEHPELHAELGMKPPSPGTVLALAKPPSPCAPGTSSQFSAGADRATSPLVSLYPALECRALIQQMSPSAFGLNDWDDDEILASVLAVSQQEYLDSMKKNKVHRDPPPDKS
Summary of the method: as §1

Measured: log2 ratio of Biotin-Ahx-Ub-VS probe labelling

Chain of ATXN3 (P54252 whole entry): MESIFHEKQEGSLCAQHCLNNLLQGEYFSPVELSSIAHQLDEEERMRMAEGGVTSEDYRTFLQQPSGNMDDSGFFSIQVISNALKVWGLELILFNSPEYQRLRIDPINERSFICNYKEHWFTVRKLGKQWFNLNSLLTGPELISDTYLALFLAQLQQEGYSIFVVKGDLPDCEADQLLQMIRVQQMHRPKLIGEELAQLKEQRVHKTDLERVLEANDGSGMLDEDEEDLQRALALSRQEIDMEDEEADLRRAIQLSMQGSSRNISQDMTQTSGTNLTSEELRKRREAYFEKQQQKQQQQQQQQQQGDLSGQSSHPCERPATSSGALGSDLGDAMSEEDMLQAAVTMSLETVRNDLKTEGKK
Chain of EIF3F (O00303 whole entry): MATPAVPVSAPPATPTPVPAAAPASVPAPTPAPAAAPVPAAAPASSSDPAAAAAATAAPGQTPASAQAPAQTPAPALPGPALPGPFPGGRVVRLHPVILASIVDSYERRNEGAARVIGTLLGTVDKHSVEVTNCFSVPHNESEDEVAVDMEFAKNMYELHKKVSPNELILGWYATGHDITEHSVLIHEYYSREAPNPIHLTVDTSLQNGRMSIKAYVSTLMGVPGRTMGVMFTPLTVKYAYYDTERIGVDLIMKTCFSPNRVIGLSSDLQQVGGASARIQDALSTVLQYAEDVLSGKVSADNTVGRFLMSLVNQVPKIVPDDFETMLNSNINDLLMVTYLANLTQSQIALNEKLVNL
Chain of EIF3H (O15372 whole entry): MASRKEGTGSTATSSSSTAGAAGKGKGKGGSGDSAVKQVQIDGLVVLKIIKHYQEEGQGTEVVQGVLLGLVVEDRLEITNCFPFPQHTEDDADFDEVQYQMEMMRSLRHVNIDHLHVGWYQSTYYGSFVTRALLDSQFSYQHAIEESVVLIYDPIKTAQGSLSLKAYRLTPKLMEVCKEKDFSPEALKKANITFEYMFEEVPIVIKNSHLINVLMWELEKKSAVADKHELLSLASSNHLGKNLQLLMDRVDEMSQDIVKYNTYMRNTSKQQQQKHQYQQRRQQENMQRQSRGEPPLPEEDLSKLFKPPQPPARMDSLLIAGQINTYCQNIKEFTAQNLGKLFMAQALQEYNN
Chain of OTUB1 (Q96FW1 whole entry): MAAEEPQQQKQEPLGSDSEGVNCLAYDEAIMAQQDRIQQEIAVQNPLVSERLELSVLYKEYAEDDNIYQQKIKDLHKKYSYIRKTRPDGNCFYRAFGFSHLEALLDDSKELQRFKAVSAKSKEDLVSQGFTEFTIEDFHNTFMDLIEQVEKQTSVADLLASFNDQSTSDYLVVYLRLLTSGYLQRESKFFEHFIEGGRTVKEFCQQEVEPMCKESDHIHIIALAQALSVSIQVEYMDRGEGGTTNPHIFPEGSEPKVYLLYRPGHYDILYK

Cc1ccc(CC(CO)CNC(=O)CCl)cc1 (centres undefined)
active: BAP1 -3.74
inactive: ALG13 -0.289 | ATXN3 -0.385 | EIF3F 0.0794 | EIF3H 0.139 | FAM105A 0.442 | OTUB1 -0.0508 | OTUD4 -0.858 | OTUD5 -0.455
